This is an account of results in PubChem BioAssay (Tox21).

Where “and” joins values, the source holds several entries; their conditions need not be identical. Identical values can stand only once. Results filed as inconclusive are left out. A structure can be active in one record and inactive in another. Calls of active or inactive are those of the source. Unless noted, calls come from the whole dose curve.

A short description of test [1]: Nuclear factor erythroid 2-related factor 2/antioxidant responsive element (Nrf2/ARE) small molecule agonists: qHTS cell viability counter screen in human keratinocytes (AID 1919968; active = well fitted curve in the direction sought with a large enough effect in the repeat runs; an effect the other way counts as inactive or inconclusive; note: nearly all actives have a fitted effect of over 55% in size; note: potency is the fitted concentration of half-maximal effect). The procedure, abridged: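 KeratinoSens HaCaT cells, 1,500/well, preincubated 5 h, then exposed to compounds in DMSO for 23 h at 37 C/5% CO2. Viability read as CellTiter-Fluor fluorescence after 1 h, in the same wells as the ARE-luciferase read.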

Test [2] deals with Gonadotropin-releasing hormone receptor (Homo sapiens) (UniProt P30968). The test is described as follows: Human gonadotropin-releasing hormone receptor (GnRHR) small molecule agonists, calcium flux assay in GnRHR-HEK293 cells (AID 1920063). Note: nearly all actives have a fitted effect of over 35% in size. The procedure, abridged: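 HEK293 cells stably expressing human GnRHR were dye-loaded for 1 h at 37 C. Compound was added in agonist mode and fluorescence (Ex/Em 480/540) recorded kinetically for 3 min. Fifteen concentrations, triplicates.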
In general terms: Calcium flux is commonly read through the fluorescence of an indicator in the cells.

In test [3] the target is KiSS-1 receptor (Homo sapiens) (UniProt Q969F8). The test is described as follows: Human kisspeptin (KISS1R) small molecule agonists, calcium flux assay in KISS1R-HEK293 cells (AID 1920064; active = well fitted curve in the direction sought with a large enough effect in the repeat runs; an effect the other way counts as inactive or inconclusive). The procedure, abridged:
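HEK293 cells stably expressing human KISS1R were loaded with calcium dye for 1 h at 37 C, then given compound; fluorescence (Ex/Em 480/540) was read kinetically for 3 min. Fifteen concentrations, triplicate.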

Test [4] is described as follows: p53 small molecule agonists, cell-based qHTS assay with rat liver microsomes (AID 1963578). In outline:
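Metabolic activation is supplied by rat liver microsomes with NADPH (each 0.5 mg/mL final). p53RE-bla cells incubate with compound 16 h at 37 C; reporter activity is measured by LiveBLAzer fluorescence.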
A general note: qHTS replaces the single test concentration by a dilution series.

The nature of test [5]: p53 small molecule agonists, cell-based qHTS assay with human liver microsomes: qHTS cell viability counter screen (AID 1963579). Note: nearly all actives have a fitted effect of over 45% in size. Note: potency is the fitted concentration of half-maximal effect. The procedure, abridged:
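After the 460/530 nm beta-lactamase read, CellTiter-Glo was added to the same wells and luminescence measured after 30 min at room temperature, giving viability of p53RE-bla cells treated 16 h with compounds plus microsomes and NADPH.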

Test [6] is described as follows: p53 small molecule agonists, cell-based qHTS assay with rat liver microsomes: qHTS cell viability counter screen (AID 1963580). Note: nearly all actives have a fitted effect of over 45% in size. In outline:
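HCT-116 p53RE-bla, 4,000 cells/well, 5 h pre-incubation; cpd + rat liver microsomes 0.5 mg/mL + NADPH 0.5 mg/mL (final); 16 h, 37 C; CellTiter-Glo, 30 min RT; luminescence.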

Test [7] can be described thus: p53 small molecule agonists, cell-based qHTS assay: qHTS cell viability counter screen (AID 1963581). Note: nearly all actives have a fitted effect of over 45% in size. The procedure, abridged: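 p53RE-bla HCT-116 cells, compounds added 5 h after plating and incubated 16 h at 37 C. Cytotoxicity measured in the same wells as intracellular ATP by CellTiter-Glo luminescence after 30 min at room temperature.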
Test [8] is described as follows: p53 small molecule agonists, cell-based qHTS assay (AID 1963582; active = well fitted activation curve with a large enough effect in the signal ratio in the repeat runs, not every such curve was filed as active; the % refers to the signal ratio). The procedure, abridged:
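p53RE-bla reporter cells, compounds added in DMSO after 5 h plating, incubated 16 h at 37 C. Beta-lactamase read via 2 h room-temperature LiveBLAzer B/G FRET substrate, fluorescence intensity.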

Test [9] deals with 5-hydroxytryptamine receptor 2A (Homo sapiens) (UniProt P28223). The test can be described thus: 5-hydroxytryptamine receptor 2A (HTR2A) small molecule antagonists, cell-based qHTS assay (AID 1963586). Note: nearly all actives have a fitted effect of over 45% in size. The procedure, abridged:
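Antagonist-mode intracellular calcium assay: DOI (4 nM) added after 5 min compound pre-incubation at room temperature to dye-loaded HTR2A-CHO cells. Fluorescence followed for 3 min, sampled every second.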

Test [10] has the same target. The test is described as follows: 5-hydroxytryptamine receptor 2A (HTR2A) small molecule agonists, cell-based qHTS assay (AID 1963587). Note: nearly all actives have a fitted effect of over 30% in size. Note: potency is the fitted concentration of half-maximal effect. The procedure, abridged: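 Kinetic calcium-flux fluorescence (2 min, 1 sec intervals) after compound addition in agonist mode. HTR2A-CHO cells were cultured 18 h, then dye-loaded 1 h at 37 C.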
Test [11] deals with Muscarinic acetylcholine receptor M1 (Homo sapiens) (UniProt P11229). The test is described as follows: Cholinergic receptor muscarinic 1 (CHRM1) small molecule antagonists, cell-based qHTS assay (AID 1963588). Note: nearly all actives have a fitted effect of over 40% in size. In outline:
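CHRM1-CHO calcium-flux assay, antagonist mode. Cells were seeded 18 h, dye-loaded 1 h at 37 C and given compound for 5 min at RT, then acetylcholine was added at 50nM. FDSS fluorescence was read 3 min; 15 concentrations, three runs.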

The target is the same in test [12]. The test is described as follows: Cholinergic receptor muscarinic 1 (CHRM1) small molecule agonists, cell-based qHTS assay (AID 1963589). Note: nearly all actives have a fitted effect of over 35% in size. The procedure, abridged:
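CHO cells stably expressing human CHRM1 were loaded with calcium dye for 1 h at 37 C, then compound was added in agonist mode. Intracellular calcium fluorescence was followed kinetically at 1 s intervals. Fifteen concentrations were tested in three independent runs.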

Test [13] in a line: cAMP Responsive Elements (CRE) small molecule agonists, cell-based qHTS assay (AID 1963590). In outline: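 CRE-bla HEK 293T cells, 2,000/well in DMEM with 10% dialyzed FBS and 25 mM HEPES, pre-incubated 18 h at 37 C, then exposed to compound 3 h at 37 C. Beta-lactamase reporter read with LiveBLAzer B/G FRET substrate after 2 h at room temperature.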
Test [14] can be described thus: cAMP Responsive Elements (CRE) small molecule antagonists, cell-based qHTS assay (AID 1963591; active = well fitted inhibition curve with a large enough effect in the signal ratio in the repeat runs, not every such curve was filed as active; the % refers to the signal ratio). The procedure, abridged: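 CRE-bla HEK293T cells plated 18 h, then given compound plus NKH477 at 0.25 uM final for 3 h at 37C. Beta-lactamase reporter read with LiveBLAzer B/G FRET substrate after 2 h at room temperature.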
In test [15] the target is Beta-2 adrenergic receptor (Homo sapiens) (UniProt P07550). The test can be described thus: Adrenergic beta2 receptor (ADRB2) small molecule antagonists, cell-based qHTS assay (AID 1963592). Note: series mostly up to about 92 µM; nearly all actives have a fitted effect of over 50% in size. In outline:
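Cells (CHO, stable ADRB2 overexpression) incubated 18-20hr at 37C; compounds added from DMSO; agonist mix (1nM isoproterenol, 100uM IBMX, 25uM Ro-20-1724) added; 0.5hr RT; d2-cAMP and anti-cAMP-cryptate added; 1hr RT; 665/615 nm read.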

Test [16] shares this target. The test can be described thus: Adrenergic beta2 receptor (ADRB2) small molecule agonists, cell-based qHTS assay (AID 1963593).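 Note: CHO cells stably overexpressing human ADRB2.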 The procedure, abridged: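 CHO cells stably over-expressing ADRB2 were plated overnight at 37C, then dosed with compounds plus a stimulation mix containing 100uM IBMX and 25uM Ro-20-1724 for 0.5hr at room temperature. cAMP was measured by HTRF competition, 1hr.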

In test [17] the target is D(2) dopamine receptor (Homo sapiens) (UniProt P14416). The test can be described thus: Dopamine D2 receptor (DRD2) small molecule agonists, cell-based qHTS assay (AID 1963594). Note: nearly all actives have a fitted effect of over 35% in size. The procedure, abridged:
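cAMP accumulation in DRD2-HEK293 cells measured by HTRF after 1 h detection; compounds added 10 min before NKH477 (200nM […]) forskolin-analogue stimulation, 30 min at room temperature, with Ro20-1724 present at 0.1 mM final.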

Test [18] is described as follows: p53 small molecule agonists, cell-based qHTS assay with human liver microsomes (AID 1963577).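 Note: p53 response element beta-lactamase reporter cells with liver microsomes plus NADPH.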 In outline:
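Steps: plate p53RE-bla cells, incubate 5 h at 37 C; add compound in DMSO; add microsomes (0.5 mg/mL final) and NADPH (0.5 mg/mL final); incubate 16 h at 37 C; add LiveBLAzer, 2 h RT; read fluorescence.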

Test [19] deals with D(2) dopamine receptor (Homo sapiens) (UniProt P14416). The test can be described thus: Dopamine D2 receptor (DRD2) small molecule antagonists, cell-based qHTS assay (AID 1963595; active = well fitted inhibition curve with a large enough effect in the signal ratio in the repeat runs, with a control signal flat; the % refers to the signal ratio). In outline:
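Readout: HTRF cAMP, cAMP-d2 competing with cellular cAMP for anti-cAMP cryptate, read after 1 h. Cells: DRD2-HEK293. Conditions: 0.1 mM Ro20-1724, 12 nM quinpirole, 200 nM NKH477, 30 min RT.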

A short description of test [20]: G protein-coupled receptor (GPCR) small molecule agonists, calcium flux assay: HEK293 wild type cell line counter screen (AID 1920065). The procedure, abridged:
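Wild-type HEK293 cells plated 18 h, loaded with calcium dye 1 h at 37 C, then compounds added in agonist mode (ATP as positive control). Kinetic fluorescence Ex/Em 480/540 recorded 3 min at 1 sec intervals; 15 concentrations, triplicate.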

D(2) dopamine receptor (Homo sapiens), sequence (P14416 whole entry, looked up): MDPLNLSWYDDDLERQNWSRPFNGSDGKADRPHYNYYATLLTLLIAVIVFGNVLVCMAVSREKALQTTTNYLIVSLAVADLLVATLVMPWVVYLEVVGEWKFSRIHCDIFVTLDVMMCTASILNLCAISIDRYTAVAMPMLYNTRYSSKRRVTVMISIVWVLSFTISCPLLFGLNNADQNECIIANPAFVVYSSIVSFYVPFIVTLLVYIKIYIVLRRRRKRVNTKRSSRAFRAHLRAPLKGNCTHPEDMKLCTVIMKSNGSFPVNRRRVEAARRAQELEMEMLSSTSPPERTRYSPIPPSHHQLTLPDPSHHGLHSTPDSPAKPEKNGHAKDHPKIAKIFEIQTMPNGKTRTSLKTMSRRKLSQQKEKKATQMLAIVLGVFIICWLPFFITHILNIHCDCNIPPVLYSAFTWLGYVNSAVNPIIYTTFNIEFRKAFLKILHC
Gonadotropin-releasing hormone receptor (Homo sapiens), sequence (P30968 whole entry, looked up): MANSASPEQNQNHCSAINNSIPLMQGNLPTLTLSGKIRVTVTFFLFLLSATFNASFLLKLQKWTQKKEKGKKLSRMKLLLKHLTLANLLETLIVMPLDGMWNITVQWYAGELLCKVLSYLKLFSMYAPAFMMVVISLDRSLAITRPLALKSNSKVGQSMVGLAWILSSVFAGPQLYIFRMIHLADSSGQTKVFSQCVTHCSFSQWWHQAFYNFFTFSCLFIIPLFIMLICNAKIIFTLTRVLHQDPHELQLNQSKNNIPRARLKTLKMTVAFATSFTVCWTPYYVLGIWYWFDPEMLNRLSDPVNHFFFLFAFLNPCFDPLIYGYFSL
KiSS-1 receptor (Homo sapiens), sequence (Q969F8 whole entry, looked up): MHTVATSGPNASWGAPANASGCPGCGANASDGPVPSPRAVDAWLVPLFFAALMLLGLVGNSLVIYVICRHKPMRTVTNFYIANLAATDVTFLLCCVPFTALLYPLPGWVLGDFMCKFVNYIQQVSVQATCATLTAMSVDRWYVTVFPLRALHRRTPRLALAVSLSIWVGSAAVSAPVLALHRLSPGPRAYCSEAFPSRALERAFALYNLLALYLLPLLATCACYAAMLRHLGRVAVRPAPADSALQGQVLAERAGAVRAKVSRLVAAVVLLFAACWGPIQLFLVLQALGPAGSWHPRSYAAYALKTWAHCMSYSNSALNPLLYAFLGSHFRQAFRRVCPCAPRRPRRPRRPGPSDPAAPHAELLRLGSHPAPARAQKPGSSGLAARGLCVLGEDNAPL
5-hydroxytryptamine receptor 2A (Homo sapiens), sequence (P28223 whole entry, looked up): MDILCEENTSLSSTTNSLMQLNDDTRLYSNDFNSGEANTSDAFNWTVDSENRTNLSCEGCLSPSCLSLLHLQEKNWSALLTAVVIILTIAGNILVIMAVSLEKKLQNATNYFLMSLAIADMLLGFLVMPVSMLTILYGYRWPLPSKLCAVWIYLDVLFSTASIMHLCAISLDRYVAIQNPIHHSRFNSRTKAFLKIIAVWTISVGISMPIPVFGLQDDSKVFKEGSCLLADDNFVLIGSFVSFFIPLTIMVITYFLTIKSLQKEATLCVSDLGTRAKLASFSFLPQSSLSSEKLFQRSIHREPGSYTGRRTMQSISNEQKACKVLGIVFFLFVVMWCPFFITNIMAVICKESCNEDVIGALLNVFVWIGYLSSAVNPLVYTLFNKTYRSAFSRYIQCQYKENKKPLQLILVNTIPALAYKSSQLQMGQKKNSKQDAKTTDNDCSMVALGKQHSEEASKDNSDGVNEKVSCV
Beta-2 adrenergic receptor (Homo sapiens), sequence (P07550 whole entry, looked up): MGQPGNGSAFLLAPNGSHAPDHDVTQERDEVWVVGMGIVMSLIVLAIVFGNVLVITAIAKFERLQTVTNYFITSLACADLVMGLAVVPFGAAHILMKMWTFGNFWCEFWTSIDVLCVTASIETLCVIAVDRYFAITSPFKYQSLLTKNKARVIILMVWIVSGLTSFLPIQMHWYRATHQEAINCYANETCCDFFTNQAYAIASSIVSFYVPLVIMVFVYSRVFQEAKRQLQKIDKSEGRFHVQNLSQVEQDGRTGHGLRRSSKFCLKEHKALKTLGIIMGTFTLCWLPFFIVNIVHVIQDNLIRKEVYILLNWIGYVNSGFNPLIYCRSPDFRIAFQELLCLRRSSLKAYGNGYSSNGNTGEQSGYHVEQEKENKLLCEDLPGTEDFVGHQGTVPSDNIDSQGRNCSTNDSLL
Muscarinic acetylcholine receptor M1 (Homo sapiens), sequence (P11229 whole entry, looked up): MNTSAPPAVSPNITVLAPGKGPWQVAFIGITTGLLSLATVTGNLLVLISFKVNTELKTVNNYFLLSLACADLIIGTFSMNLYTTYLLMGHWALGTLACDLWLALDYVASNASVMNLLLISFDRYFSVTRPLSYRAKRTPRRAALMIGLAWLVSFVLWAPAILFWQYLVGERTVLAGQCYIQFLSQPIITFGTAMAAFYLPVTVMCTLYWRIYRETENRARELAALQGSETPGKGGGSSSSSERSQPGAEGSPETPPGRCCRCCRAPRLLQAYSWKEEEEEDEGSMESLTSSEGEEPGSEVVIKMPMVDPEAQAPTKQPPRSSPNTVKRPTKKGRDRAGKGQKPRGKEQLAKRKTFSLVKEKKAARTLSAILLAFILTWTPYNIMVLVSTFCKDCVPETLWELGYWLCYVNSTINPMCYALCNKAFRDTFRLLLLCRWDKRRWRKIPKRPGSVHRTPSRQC

Turning to `CCCCCCCCCCCCCl`, the Potency result in test [1], in test [2], in test [3], in test [4], in test [5] and in test [6] was “inactive” throughout. The Potency result in test [7], in test [8], in test [9], in test [10], in test [11] and in [12] was “inactive” throughout. Further, the Potency result in test [13], in test [14], in test [15], in test [16] and in [17] was “inactive” each time.
As for `NC(=O)CN1CCCC1=O`, the Potency result in test [1], in test [2], in test [3], in test [18], in test [4] and in test [5] was “inactive” in each case. For the same compound, the Potency result in [6], in test [7], in test [8], in test [14], in test [15] and in test [16] was “inactive” throughout. For the same compound, the Potency result in test [17] and in test [19] was “inactive” each time.
Take `CCCCn1cc[n+](C)c1`: the Potency entry in [1], in test [3], in test [7], in test [10], in test [11] and in test [12] was “inactive” in each case. Also, the Potency result in test [14], in test [15], in test [16], in [17] and in test [19] was “inactive” in each case. Moreover, in test [5], the Potency result was “inactive and 40.8 µM (active)”.
On to `C=CCc1ccccc1O`, for which the Potency result in test [1], in test [2], in test [3], in [18], in test [4] and in test [6] was “inactive” in each case. In addition, the Potency result in test [7], in test [8], in [9], in test [10], in test [11] and in [13] was “inactive” each time. In addition, the Potency result in test [14], in test [15], in [17] and in test [19] was “inactive” each time.
As for `CNc1cnn(-c2cccc(C(F)(F)F)c2)c(=O)c1Cl`, the Potency result in test [1], in test [2], in test [20], in test [4], in test [5] and in test [6] was “inactive” throughout. In addition, the Potency entry in test [7], in test [8], in test [9], in test [10], in test [11] and in test [12] was “inactive” throughout. Further, the Potency entry in [13], in test [14], in [15], in test [16], in test [17] and in test [19] was “inactive” each time.
For the compound `CCCCCCCCCCCCOS(=O)(=O)O`, the Potency entry in test [1], in [2], in test [3], in test [20], in test [5] and in [7] was “inactive” throughout. The Potency result in test [9], in test [11], in test [12], in [13], in test [15] and in test [16] was “inactive” in each case. Also, the Potency result in [17] and in test [19] was “inactive” in each case. Further, the Potency entry in test [10] is “inactive and 55 µM (active) and 49 µM (active)”.
Consider `CN1C(=O)CN=C(c2ccccc2)c2cc(Cl)ccc21`, for which the Potency result in test [1], in test [2], in test [20], in [7], in test [8] and in [13] was “inactive” throughout. Further, the Potency entry in test [14], in [15] and in test [17] was “inactive” in each case.
Turning to `CC(C)(C)C(=O)C(Cl)Cl`, the Potency result in [1], in test [2], in test [20], in test [18], in test [5] and in [6] was “inactive” each time. Moreover, the Potency result in test [7], in [8], in [10], in [11], in test [12] and in test [13] was “inactive” throughout. For the same compound, the Potency result in [14], in test [15], in test [17] and in [19] was “inactive” each time.
`CC(=O)O`: the Potency result in test [1], in test [2], in test [20], in test [5], in [6] and in [7] was “inactive” each time. For the same compound, the Potency entry in test [9], in test [10], in test [11], in [12], in test [13] and in test [14] was “inactive” each time. For the same compound, the Potency result in test [17] and in [19] was “inactive” each time.
Turning to `C=C(C)[C@H]1Cc2c(ccc3c2O[C@@H]2COc4cc(OC)c(OC)cc4[C@@H]2C3=O)O1`, the Potency entry in test [1] was “inactive and 29.8 nM (active)”. In addition, the Potency entry in test [2], in test [20], in [6], in test [15], in [16] and in test [17] was “inactive” throughout. Also, in test [19], the Potency entry is “inactive”.
